# DT40 TDP1 no CPT – qHTS for Inhibitors of human tyrosyl-DNA phosphodiesterase 1 (TDP1): qHTS in cells in absence of CPT | DT40 Tdp1-/- hTDP1 cells, no CPT, ATP luminescence, 48 h | AID 686978, 2013 | Potency, µM (top dose mostly 46.2 µM), for inactives: at the top dose activity change, negative = growth inhibition, usual class: inhibitors | 420,000 tested, 15% active; note: potency is the fitted concentration of half-maximal effect; % is set by controls: 0 for no effect and ±100 for the full control effect; nearly all actives have a fitted effect of over 55% in size
#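 Chicken DT40 Tdp1-/- cells stably complemented with human TDP1 were seeded at 400 cells/well with DMSO in place of 20 nM camptothecin. After compound pinning, cells grew at least 48 hr at 37 °C; viability read by CellTiter-Glo luminescence.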
# DT40 TDP1 CPT – qHTS for Inhibitors of human tyrosyl-DNA phosphodiesterase 1 (TDP1): qHTS in cells in presence of CPT; Potency, µM (series often up to 46.2 µM), without a hit: at the highest dose activity change, negative = growth inhibition, actives largely listed as inhibitors; 420,000 tested, 12% active; chicken DT40 Tdp1-/-;hTDP1 cells + 20 nM CPT, ATP luminescence, 48 h; note: potency is the fitted concentration of half-maximal effect; % is set by controls: 0 for no effect and ±100 for the full control effect; nearly all actives have a fitted effect of over 55% in size
#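 Cell growth measured by CellTiter-Glo luminescence after a minimum 48 h, 37 C compound exposure with 20 nM CPT in Tdp1-knockout DT40 cells stably expressing hTDP1, seeded 400/well; qHTS titration format.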
# TDP1 inh – qHTS Assay for Inhibitors of Tyrosyl-DNA Phosphodiesterase (TDP1); Tyrosyl-DNA phosphodiesterase 1 (Homo sapiens), Q9NUW8; recombinant TDP1, AlphaScreen DNA substrate cleavage; Potency, µM (series often up to 130 µM), for the others: at the highest dose activity change, negative = inhibition, actives largely listed as inhibitors; 350,000 tested, 0.28% active; note: potency is the fitted concentration of half-maximal effect; % is set by controls: 0 for no effect and ±100 for the full control effect; nearly all actives have a fitted effect of over 40% in size
# Target sequence (Q9NUW8 whole entry, looked up): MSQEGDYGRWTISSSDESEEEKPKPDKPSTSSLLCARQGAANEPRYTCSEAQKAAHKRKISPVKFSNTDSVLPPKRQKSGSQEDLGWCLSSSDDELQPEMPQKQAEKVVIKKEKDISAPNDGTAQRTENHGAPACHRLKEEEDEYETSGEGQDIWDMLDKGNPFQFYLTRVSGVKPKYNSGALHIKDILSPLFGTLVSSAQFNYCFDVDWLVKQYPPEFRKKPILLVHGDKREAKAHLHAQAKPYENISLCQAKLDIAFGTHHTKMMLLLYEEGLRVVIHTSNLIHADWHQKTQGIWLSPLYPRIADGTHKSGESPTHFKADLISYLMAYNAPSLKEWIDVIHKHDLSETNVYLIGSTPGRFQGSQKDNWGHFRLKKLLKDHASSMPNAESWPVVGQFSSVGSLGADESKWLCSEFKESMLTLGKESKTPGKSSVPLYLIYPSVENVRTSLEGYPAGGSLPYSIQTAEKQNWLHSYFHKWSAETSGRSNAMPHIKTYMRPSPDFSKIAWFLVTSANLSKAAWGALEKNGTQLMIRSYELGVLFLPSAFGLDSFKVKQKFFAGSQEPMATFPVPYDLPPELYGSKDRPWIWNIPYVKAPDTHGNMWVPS
#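 AlphaScreen read-out: signal falls as enzyme removes the 3' tyrosine-FITC from a 5'-biotinylated DNA oligo (15 nM, 5 min, RT). Enzyme was E. coli-made recombinant Tdp1 at 1 nM, exposed to compound for 15 min beforehand; beads 10 ug/ml, 10 min.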
# HepG2 viability – qHTS for Inhibitors of TGF-b: Cytotox Counterscreen | HepG2 CAGA-GFP viability, ATP luminescence, 18 h | 410,000 tested, 0.76% active | Potency, µM (titrated, usually from 46.1 µM), for inactives: top-dose activity change, negative = cytotoxicity, usual class: cytotoxic | AID 588856, 2011; note: potency is the fitted concentration of half-maximal effect
#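 CellTiter-Glo luminescence gave cytotoxicity after 18 hours at 37 degrees C. The cells were HepG2 CAGA-GFP in 1% FBS DMEM, stimulated with 500 pg/mL TGF-beta after compound addition. %Activity was normalised to no-cell wells (complete cell-killing) and DMSO (no toxicity), and curves were fitted and classified.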
# IL-1B inflam inh – qHTS for Inhibitors of Inflammasome Signaling: IL-1-beta AlphaLISA Primary Screen. THP-1 LPS/ATP IL-1B secretion, AlphaLISA, 16 h; hits give low values. activity change, % at 57.5 µM. 360,000 tested, 4.7% active. AID 743279, 2014; in the data active = activity change below about -50%; inconclusive = mostly about -30% to -49%; note: % is set by controls: 0 for no effect and ±100 for the full control effect
#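 THP-1 cells pretreated 1 hr with compounds (up to 57.5 uM final), then stimulated with LPS (250 ng/mL final) plus ATP (1.25 mM final); secreted IL-1B measured by AlphaLISA after 16 hr, decreased signal indicating inhibition.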
# TGFb SMAD3 inh – qHTS for Inhibitors of TGF-b | HepG2 CAGA-GFP TGF-b/SMAD3 reporter, GFP fluorescence, 18 h; TGF-beta stimulated, 500 pg/mL final | Potency, µM (doses to about 46.1 µM), for inactives: at the highest dose activity, negative = inhibition, hits mostly inhibitors | 410,000 tested, 1.2% active | AID 588855, 2011; note: potency is the fitted concentration of half-maximal effect; % is set by controls: 0 for no effect and ±100 for the full control effect; nearly all actives have a fitted effect of over 65% in size
#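 Inhibition was scored as loss of TGF-beta-induced (500 pg/mL final, 18 hours, 37 degrees C) GFP in HEPG2 cells carrying a CAGA-GFP reporter, in DMEM with 1% FBS. Well GFP was summed per cell; Activity was normalised to unstimulated and stimulated DMSO wells, then concentration-response fitting.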
# An asterisk follows results filed as active; u = inconclusive; x = no result given; [ ] = another dose, or the depositor's remark. Most compounds without a hit are left out; they make up all but 19% or so of the library. Unless noted, calls come from the whole dose curve; as a rule, active = well fitted curve in the direction sought with a large enough effect; inconclusive = small, poorly fitted or top-dose-only effect, or another doubt; inactive = no such curve, though single readings can be large; an effect the other way counts as inactive or inconclusive.
SMILES,DT40 TDP1 no CPT,DT40 TDP1 CPT,TDP1 inh,HepG2 viability,IL-1B inflam inh,TGFb SMAD3 inh
CC(C)N(Cc1c(O)ccc2c(=O)c(-c3ccc(Cl)cc3)coc12)C(C)C,8.2µM*,2.1µM*,x,-18%,-4,-11%
O=c1[nH]c(SCc2ccccc2)ncc1S(=O)(=O)c1ccccc1,-15%,-1%,x,x,x,x
CCCC(=O)Nc1sc(Cc2ccccc2)c(C)c1C(N)=O,23µM*,u,1%,-10%,u,1%
CCC(=O)c1cc(F)c(N2CCN(C(=O)c3ccco3)CC2)cc1C,29µM*,u,4%,-14%,21,u
Cc1nc2ccccc2nc1OCc1ccccc1,-26%,6%,3%,-7%,-17,-15%
CCCc1nnc(NC(=O)c2cc(=O)c3cc(Cl)ccc3o2)s1,3%,1%,1%,-11%,x,-10%
Cc1cc(C)c(O)c(-c2cc(C(=O)NCc3ccccc3)[nH]n2)c1,u,18µM*,4%,-35%,u,u
CN1CCN(C(=O)/C(=C/c2cn(S(=O)(=O)N(C)C)c3ccccc23)NC(=O)c2ccccc2)CC1,1%,-1%,4%,-13%,u,-20%
Cc1ccccc1N(CC(=O)NCc1ccco1)C(=O)CNS(=O)(=O)c1ccc(F)cc1,-14%,7%,x,-4%,-13,-1%
Cn1c(/C=C/c2cccc([N+](=O)[O-])c2)nc2ccccc2c1=O,1%,-25%,-1%,1%,-14,-31%
COC(=O)c1sc(NC(=O)c2ccc(C)o2)nc1C,u,u,1%,-46%,4,-30%
CCc1cc(CNC(=O)c2ccc3nc(Cc4ccc(OC)c(OC)c4)oc3c2)on1,u,23µM*,2%,-14%,5,-10%
Cc1ccc(S(=O)(=O)N(C)CCCC(=O)NCc2ccc3c(c2)OCO3)cc1,23µM*,-15%,4%,-3%,26,-3%
Cc1ccc(OCCNC(=O)c2cccc(Oc3ccc(C(F)(F)F)cc3[N+](=O)[O-])c2)cc1,16µM*,u,3%,5%,-11,-21%
CCN1C(c2ccccc2)=C(c2ccccc2)S/C1=C\C=C1/SC(=S)N(C)C1=O,9.2µM*,13µM*,x,-11%,-17,-9%
COc1ccc(CCNc2ccncn2)cc1,15µM*,9.2µM*,1%,1%,-5,-14%
Cc1cc(C)n(CC(=O)N/N=C/c2ccc([N+](=O)[O-])s2)n1,u,23µM*,3%,-84%,u,u
CN1C(C(=O)NCC2CC2)CC2Cn3c(nc4cc(Cl)c(Cl)cc43)C21 (stereo not drawn),-18%,-17%,4%,-2%,6,-5%
Cc1cc(C)c2cc(C(=O)N3CCC(N4CCCCC4)CC3)[nH]c2c1,-1%,-16%,2%,-7%,-11,11%
O=S(=O)(c1cccc(-c2csc(-c3ccccc3)n2)c1)N1CCOCC1,u,-27%,2%,3%,-21,-16%
COC(=O)C1=C(CS(=O)(=O)c2cc(Cl)ccc2OC)NC(=O)NC1c1ccccc1 (stereo not drawn),u,-25%,6%,-19%,x,-25%
COc1ccc2nc(NC(C)=O)sc2c1,u,u,2%,-9%,-12,u
O=C1NCCNC(=O)c2ccccc2OCCOc2ccccc21,u,u,-1%,14%,0,u
O=C(Cn1cc(SCc2ccc(C(F)(F)F)cc2)c2ccccc21)N1CCCCCC1,u,18µM*,-10%,-29%,x,u
Cc1ccc(Cc2c(C(C)(C)C)nc3ccc(Br)cn23)cc1,u,u,x,-11%,7,-8%
SMILES,DT40 TDP1 no CPT,DT40 TDP1 CPT,TDP1 inh,HepG2 viability,IL-1B inflam inh,TGFb SMAD3 inh
Cc1cc(C(=O)COC(=O)c2ccc(NC(=O)CC#N)cc2)c(C)n1CC(F)(F)F,-28%,-5%,x,-11%,-8,2%
CSc1nnc(CCNC(=O)c2ccc(-c3cccc(F)c3)cc2)n1-c1ccc(F)cc1,-14%,9%[9.04 µM],x,x,x,x
CN(c1ccccc1)S(=O)(=O)c1ccc(Cl)c(C(=O)NCc2ccccc2CN2CCCC2)c1,23µM*,u,1%,-10%,u,10%
Cc1cnc(CNC(=O)c2ccc3sc([C@H]4C[C@H](O)[C@@H](CO)O4)nc3c2)cn1,12%,u,x,0%,48,2%
CCOC(=O)C1=C(COC(=O)CCOc2cccc(C)c2)NC(=O)NC1C (stereo not drawn),u,u,7%[0.505 µM],-3%,1,-23%
O=C(C1CCCCN1S(=O)(=O)c1ccccc1)N1CCN(C(c2ccccc2)c2ccccc2)CC1 (stereo not drawn),21µM*,23µM*,-1%,-11%,12,-11%
O=C1C=CC(=O)N1c1ccc(O)cc1,2.3µM*,2.6µM*,11%,7.9µM*,-8,u
CCOc1ccc(CCNC(=O)c2cn(-c3cccc(OC)c3)c(=O)c3ccccc23)cc1,21µM*,u,4%,-7%,x,-52%
CC(C)c1cnc2c(c1SCC(=O)c1ccc(Cl)cc1)c(=O)n(C)c(=O)n2C,23µM*,18µM*,3%,-24%,x,-28%
O=[N+]([O-])c1ccc(S(=O)(=O)N2CCN(c3ccnc4cc(Cl)ccc34)CC2)cc1,u,18µM*,6%,4%,-18,-11%
Cc1cccc(OCCNC(=O)c2ccc(Cl)c(S(=O)(=O)NCc3cccnc3)c2)c1,2.6µM*,3.7µM*,-6%,-7%,104,u
CC(=O)N1N=C(c2ccncc2)CC1c1ccccc1O (stereo not drawn),0%,11%,-3%,3%,106,u
COC(=O)c1cc2c(C)c(C)c3ccccn3c-2c1C(=O)OC,u,26µM*,4%,2%,-13,20%
O=C(/C=C/c1ccccc1)Nc1nc2n(n1)C(c1ccc(F)cc1)C=C(c1ccccc1)N2 (stereo not drawn),8.2µM*,7.3µM*,11%,-22%,x,-2%
COCCN1Cc2cccc(C(=O)Nc3cccc(-c4nc5ccccc5[nH]4)c3)c2C1=O,16µM*,4.6µM*,x,-2%,-6,32%
Cc1cn2c(=O)c(C(=O)N3CCN(c4ccccc4Cl)CC3)cnc2s1,0%,-14%,0%,-15%,5,-1%

# Assay outcomes as filed in PubChem.
